Several values for one entry are separate records, joined by “and”; a condition that tells them apart may be missing. Equal values may be shown once. The panel holds about 79,000 compounds, 15% with a hit somewhere; the sample as a whole holds those more often. Activity calls are given as the source filed them. No stated cut-off is given here; in the data, active means growth inhibition above about 70%; inactive means the rest.
Tests used:
[1] = NCI Yeast Anticancer Drug Screen. Data for the mec2-1 strain (AID 157); settings: S. cerevisiae mec2-1 strain, stronger effect = higher value; at 50.0 µM unless noted
Procedure, shortened: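 Growth inhibition is read against vehicle-treated controls after compound exposure of the mec2-1 yeast strain, which is defective in DNA damage repair or cell cycle control.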

[2] = NCI Yeast Anticancer Drug Screen. Data for the sgs1 mgt1 strain (AID 161);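 further: 0% = growth of cultures given vehicle only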; settings: S. cerevisiae sgs1 mgt1 strain, stronger effect = higher value; at 50.0 µM unless noted
Procedure, shortened: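 Growth of a repair-deficient yeast mutant was monitored after compound treatment and expressed as inhibition relative to vehicle-treated cultures.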

[3] = NCI Yeast Anticancer Drug Screen. Data for the cln2 rad14 strain (AID 165);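 further: 0% = growth equal to vehicle treated cultures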; settings: S. cerevisiae cln2 rad14 strain, stronger effect = higher value; at 50.0 µM unless noted
Procedure, shortened: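 Growth inhibition, relative to vehicle-treated controls, is the read-out. The test organism is a yeast strain with defined genetic alterations, cln2 rad14.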

[4] = NCI Yeast Anticancer Drug Screen. Data for the bub3 strain (AID 167); settings: S. cerevisiae bub3 mutant strain, stronger effect = higher value; at 50.0 µM unless noted
Procedure, shortened: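 Steps: expose the mutant yeast strain to compound; grow alongside vehicle-treated cultures; measure growth; express inhibition against the vehicle cultures.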

[5] = NCI Yeast Anticancer Drug Screen. Data for the mlh1 rad18 strain (AID 175); settings: S. cerevisiae mlh1 rad18 strain growth inhibition, stronger effect = higher value; at 50.0 µM unless noted
Procedure, shortened: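 Cells of a genetically altered yeast strain, deficient in DNA damage repair, were treated with compound. Their growth was then compared with that of vehicle-treated cultures to give inhibition.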

Measured: growth inhibition

COc1cccc(C2SCC(=O)N2c2ccc(-n3c(-c4ccccc4)nc4ccccc4c3=O)cc2)c1OC (stereo not given)
inactive: [1] 26.4% | [2] 0.9% | [3] -9.7% | [4] 22.4% | [5] 26.9%

CC1=NN2C(c3ccc([N+](=O)[O-])cc3)=CSC2=NC(C)(C)C1
inactive: [1] -5.6% | [2] 5.7% | [3] -5% | [4] -4.95% | [5] -11.6%

Cc1cccc(C(C)C)c1N1C(=O)C(=O)C(c2nc3ccccc3o2)C(=O)C1=O
inactive: [1] 2.15% | [2] 16.1% | [3] 39.1% | [4] 16.5% | [5] 31.2%

N#CC(NNC(=O)Cc1ccccc1)c1ccc(O)cc1 (stereo not given)
inactive: [1] -22.6% | [2] -37.1% | [3] -7.05% | [4] -25.6% | [5] -32.5%

COc1cc(C2c3cc4c(c(OC)c3CC3COC(=O)[C@@H]32)OCO4)cc(OC)c1O (stereo not given in full)
active: [1] 86.2% | [2] 80.5% | [3] 76.3% | [4] 82.8% | [5] 87.7%

COc1cc(N(Cc2ccc3nc(OC)c(OC)nc3c2)Cc2ccc3nc(OC)c(OC)nc3c2)cc(OC)c1OC
inactive: [1] -23.6% | [2] -19.4% | [3] -6.4% | [4] -20.4% | [5] -14.6%

CN(C)C(=S)Oc1ccc(-c2c(-c3ccccc3)oc3ccc4ccccc4c23)cc1
inactive: [1] -4.05% | [2] 7.95% | [3] 10.8% | [4] -0.1% | [5] 9.4%

C=C1CC2C=CC1C2 (stereo not given)
inactive: [1] -25.4% | [2] 1.3% | [3] 0.25% | [4] -15.8% | [5] 2.85%

Nn1c(-c2cccc(Cl)c2)nc2ccccc2c1=O
inactive: [1] 5.45% | [2] 13% | [3] 25.7% | [4] 17.9% | [5] 36.8%

Cc1ccccc1NS(=O)(=O)N1CCCCC1
inactive: [1] -24.4% | [2] -4.3% | [3] 18.9% | [4] 22.1% | [5] -5.65%

NNC(=O)C(c1ccccc1)c1ccccc1
inactive: [1] -8.95% | [2] -18.8% | [3] 3% | [4] -28.9% | [5] -0.25%

O=C(O)CCc1[nH]c(I)nc1I
inactive: [1] 14.3% | [2] 5.3% | [3] -0.7% | [4] -7.45% | [5] 29.5%

S=c1[nH]nc2scnn12
inactive: [1] 3.55% | [2] 4.25% | [3] -45.5% | [4] 7.4% | [5] -9.3%

O=C(NC1c2ccccc2Oc2ccccc21)OCCI
inactive: [1] 6.05% | [2] 37.6% | [3] 13.3% | [4] -14% | [5] 19.8%

N.N.O=P([O-])([O-])C1(P(=O)([O-])[O-])CCCCCN1.[Pt+2]
inactive: [1] 22.4% | [2] -5.05% | [3] 6.25% | [4] 23.7% | [5] 11.2%

OCC12c3ccccc3C3c4ccccc4C1C32 (stereo not given)
inactive: [1] -17.4% | [2] -4.05% | [3] -31.1% | [4] -18.9% | [5] 0.95%

CN1CCC(O)CC1
inactive: [1] -23.4% | [2] -11.3% | [3] -0.35% | [4] 6.35% | [5] -3%

CN(C)C(=S)Oc1c([N+](=O)[O-])cc([N+](=O)[O-])cc1C(C)(C)C
active: [1] 89.9% | [2] 93.8% | [3] 78% | [4] 92.6% | [5] 95%

CCOCc1cccc2ccccc12
inactive: [1] -33.9% | [2] -14.9% | [3] 9% | [4] -6.55% | [5] -23.9%

COc1ccc(/C=C2\N=C(c3ccc([N+](=O)[O-])cc3)OC2=O)cc1OC
inactive: [1] -2.75% | [2] -14.8% | [3] -15.5% | [4] 0.25% | [5] -17.1%

CC(C)Cc1c(C#N)c(C#N)c(N)n1Cc1ccccc1
inactive: [1] 11.4% | [2] -29% | [3] -12% | [4] -22.1% | [5] -36.4%

CN(C)c1ccc(C2NC(=S)NC3=C2CCCC3)cc1 (stereo not given)
inactive: [1] -15.6% | [2] 5% | [3] -20.6% | [4] 22.8% | [5] 14.6%

CC(=O)OCC(OC(C)=O)C(OC(C)=O)C(/C=N/N(C(C)=O)S(=O)(=O)c1ccc(/C=C2\NC(=O)NC2=O)cc1)OC(C)=O (stereo not given)
inactive: [1] -23.6% | [2] -34.6% | [3] -2.45% | [4] -18.9% | [5] -25.6%

COc1cc(/C=N/NC(=O)c2ccccc2OC)ccc1O
inactive: [1] 17.4% | [2] 22.9% | [3] 20.8% | [4] 27.9% | [5] 17.2%

CC1OC(O[C@H]2CC[C@]3(C)[C@H]4CC=C5[C@@H]6[C@@H](C)[C@H](C)CC[C@]6(C(=O)OC6OC(CO)C(O)C(O)C6O)CC[C@@]5(C(=O)O)[C@]4(C)CC[C@H]3C2(C)C)C(O)C(O)C1O (stereo not given in full)
inactive: [1] -1.8% | [2] -31.6% | [3] -29.5% | [4] -23.2% | [5] -40.5%

CN1CCN(C(=S)N(C)C(=O)c2ccco2)CC1
inactive: [1] -36.9% | [2] -48.9% | [3] -8.85% | [4] -44.4% | [5] -40.1%

O=C(O)c1ccccc1C(=O)Nn1cnnc1
inactive: [1] 1.15% | [2] -25.9% | [3] 17.2% | [4] -8.1% | [5] -0.1%

O=Cc1ccc(OC(=O)Nc2ccc([N+](=O)[O-])cc2)cc1
inactive: [1] 45% | [2] 33.4% | [3] -2.7% | [4] 46.6% | [5] 47.4%

CCCCN1C(=O)NC(Cc2ccccc2)C1=O (stereo not given)
inactive: [1] -1.35% | [2] -13.2% | [3] 4.95% | [4] -1.9% | [5] -12.5%

COC1OC(CI)C(O)C(O)C1O (stereo not given)
inactive: [1] 2.4% | [2] -4.45% | [3] -24.2% | [4] 37.8% | [5] -16.7%

CCOC(=O)/C(C)=C\C=C(\C)CCC=C(C)C
inactive: [1] -19.1% | [2] -2.45% | [3] -28.3% | [4] -15.2% | [5] 15.4%

CC[C@H](CC[C@@H](C)[C@H]1CC[C@H]2[C@@H]3CC=C4C[C@@H](O)CC[C@]4(C)[C@H]3CC[C@]12C)C(C)C
inactive: [1] -4.1% and -11.6% | [2] 26.6% and -12.2% | [3] 15.9% and 7.85% | [4] 5.95% and -13.2% | [5] 13.1% and -3.05%

From PubChem BioAssay (NCI)
